# The sample as a whole holds a higher share of hits than the screen did.
# Six1-Eya2 inh: qHTS Assay for Inhibitors of the Six1/Eya2 Interaction | actives 0.56% (n = 360,000) | AlphaScreen GST-Six1/His-Eya2 binding, biochemical; hits give low values | activity change, % (no concentration beside the values) | Homeobox protein SIX1 (Homo sapiens) + Protein phosphatase EYA2 (Homo sapiens), … | AID 651725, 2012
#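 Compounds are tested against tagged Six1 and Eya2 proteins bridged by glutathione donor and nickel acceptor beads; after a one-hour incubation at 37 °C without light, AlphaScreen emission is recorded.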
# KDM4E inh: qHTS Assay for Inhibitors of Human Jumonji Domain Containing 2E (JMJD2E); Lysine-specific demethylase 4E (Homo sapiens), B2RXH2; JMJD2E catalytic domain, FDH-coupled NADH fluorescence (FDH is formaldehyde dehydrogenase); Potency, µM (doses to about 57.1 µM), inactives show at the highest dose activity change, negative = inhibition, actives largely listed as inhibitors; actives 1.6% (n = 230,000); active = well fitted inhibition curve with a large enough effect, not every such curve was filed as active; inconclusive = small, poorly fitted or top-dose-only effect, or another doubt; inactive = no such curve, though single readings can be large or run the other way;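 note: potency is the fitted concentration of half-maximal effect; 0% = wells with enzyme and -100% = buffer wells without enzyme; nearly all actives have a fitted effect of over 50% in size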
# Target sequence (B2RXH2 1-337 limits assumed): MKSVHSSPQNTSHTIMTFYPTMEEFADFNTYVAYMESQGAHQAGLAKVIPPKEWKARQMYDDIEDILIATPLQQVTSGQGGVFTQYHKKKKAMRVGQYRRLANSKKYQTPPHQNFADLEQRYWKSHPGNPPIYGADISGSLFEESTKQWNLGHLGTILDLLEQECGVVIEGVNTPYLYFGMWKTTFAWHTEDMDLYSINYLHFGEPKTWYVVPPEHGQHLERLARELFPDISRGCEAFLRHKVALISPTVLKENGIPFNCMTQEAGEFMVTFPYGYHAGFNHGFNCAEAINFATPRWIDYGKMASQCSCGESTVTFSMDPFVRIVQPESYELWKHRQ
# L3MBTL1 inh: qHTS Assay for the Inhibitors of L3MBTL1. Lethal(3)malignant brain tumor-like protein 1 (Homo sapiens), Q9Y468. AlphaScreen L3MBTL1–H3K9me1 peptide binding. Potency, µM (doses to about 57.1 µM), without a hit: at the highest dose activity, negative = inhibition, actives largely listed as inhibitors. actives 0.66% (n = 230,000). AID 485360, 2010; active = well fitted inhibition curve with a large enough effect; inconclusive = small, poorly fitted or top-dose-only effect; inactive = no such curve, though single readings can be large or run the other way; note: potency is the fitted concentration of half-maximal effect; nearly all actives have a fitted effect of over 60% in size
#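 Displacement of a biotinylated histone H3(1-15) peptide monomethylated at Lys9 (75 nM) from L3MBTL1 (50 nM) was measured by AlphaScreen after a 30 min room-temperature compound incubation; cefsulodin titration served as intraplate control.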
# CtBP-E1A blk: qHTS Assay for Inhibitors of the CtBP/E1A Interaction. AlphaScreen GST-E1A/His-CtBP binding, 1536-well; hits give low values. activity change, % (concentration not given with the values). actives 0.49% (n = 340,000). AID 651724, 2012
#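 Steps: dispense buffer (Tris pH 8.0, NaCl 300 mM, TCEP 1 mM, BSA, Tween 20); add 5X protein mix (GST-E1A, His-CtBP, 125 nM each); pin 23 nL compound; 2 h at 37 °C, dark; add 5X beads (50 ug/mL); 1 h; read.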
# Numbers without * were called inactive; ? = inconclusive; · = not tested or not shown; ! = not active in a repeat; [ ] = remark or other dose. Cut-off read from the data, not from the text of the source, unless noted: active = activity change below about -65%; inconclusive = mostly about -30% to -63%; inactive = weaker than that. Unless noted, % is set by controls: 0 for no effect and ±100 for the full control effect.
SMILES,Six1-Eya2 inh,KDM4E inh,L3MBTL1 inh,CtBP-E1A blk
N=C(N)S/C=C\C(=O)O,·,-11%,·,·
Cc1cc([N+](=O)[O-])cc(/C=N/n2c(C)nc3ccccc3c2=O)c1O,?,?,?,-86*
NC(=S)NN=Cc1nccc2ccccc12,-81*,·,·,-94*
CC(=O)NC1=NN(C(C)=O)C(C)(c2ccccc2)S1 (stereo not drawn),4,-6%,32µM*,-3
O=C1c2ccccc2C(=O)c2c1cccc2N1CCCC1,-87*,3%,8.9µM*,-89*
COc1cc([N+](=O)[O-])cc(/C=N/NC(=O)CSc2nnc(-c3ccccc3)n2C)c1O,-14,20µM*,·,-13
CC1=CC(=O)c2c(O)ccc(O)c2C1=O,·,?,0.79µM*,·
O=C(N/N=C/c1ccccn1)c1ccc(Br)o1,-66*,-13%,9%,-75*
CC1(C)CC(=O)C(N=Nc2cc(Cl)c(Cl)c(Cl)c2)=C(O)C1,-10,0%,·,-2
Cc1ccccc1OCC(=O)N/N=C/c1ccncc1,-14,-2%,29%,-9
COc1ccc2nc(NNC(=O)c3cc(=O)c4ccccc4o3)sc2c1,-9,32µM*,-4%,-12
COCCN1C=C2C(=O)C(C)(OC(=O)C3CCCC3)C(=O)C(c3ccccc3)=C2C=C1CCCC(=O)OC (stereo not drawn),-3,?,·,1
O=C(c1ccco1)N1CCN(CCCCN2C(=O)c3ccccc3C2=O)CC1,14,14%,3%,40
COc1ccc(/C=N/NC(=O)Cn2nc([N+](=O)[O-])cc2C)c(OC)c1OC,0,4%,1%,·
N#Cc1ccsc1NC(=O)c1ccc2ncsc2c1,-16,·,·,2
Cc1sc2c3ccsc3ccc2[n+]1C,9,25µM*,·,-12
CCC1=C(OC(=O)N(CC)CC)N2C(=O)OC(=NCCOC)[C@]2(C)[C@H]2C1=CC[C@H]1C(=O)N(C)C(=O)[C@H]12,·,-6%,·,·
O=C(Nc1nc(-c2ccccn2)cs1)c1ccc2c(c1)OCCO2,-82*,?,-26%,?
O=C(c1ccc2ncsc2c1)N1CCCCC1,2,·,·,3
COc1ccc2c(c1)C(=O)[C@H](OC(=O)NCc1ccco1)[C@@H](c1ccc(OC)c(Br)c1)O2,·,-24%,·,·
O=C(NCc1ccco1)c1ccc(S(=O)(=O)N2CCOCC2)cc1,-4,-8%,35µM*,2
COc1cccc(/C=N/NC(=O)CNC(=O)COc2ccccc2)c1O,-83*,8.9µM*,-1%,?
O=C(N/N=C/C(Br)=C\c1ccccc1)c1ccc2nc[nH]c2c1,-20,-2%,-12%,-77*
Cc1ccccc1C[C@H](C(=O)O)N1C(=O)c2ccc(C(=O)O)cc2C1=O,·,·,13%,·
Cc1c(C(=O)N/N=C/c2ccc(O)c(Br)c2)sc(N)c1C#N,?,?,-6%,-65*
SMILES,Six1-Eya2 inh,KDM4E inh,L3MBTL1 inh,CtBP-E1A blk
Cc1ccc(S(=O)(=O)NCC(=O)N/N=C/c2ccccc2O)cc1,?,25µM*,-4%,?
NC(=S)NN=Cc1c[nH]c2nccnc12,-66*,·,·,-24
O=C(O)c1ccc2c(c1)C(=O)N([C@H](Cc1ccc(F)cc1)C(=O)O)C2=O,·,·,5%,·
Cc1nc2ccccc2c(=O)n1/N=C/c1ccc(O)c(O)c1O,-25,·,·,·
O=C(N/N=C/c1cc2c3c(c1O)CCCN3CCC2)c1ccccc1O,-90*,32µM*,?,-66*
C=CCN1C=C2C(=O)C(C)(OC(=O)c3cccs3)C(=O)C=C2C=C1CCCC(=O)OC (stereo not drawn),-1,16µM*!,·,-3
Cc1cc(C)nc(Nc2nc3ccccc3o2)n1,5,-7%,0%,-2
C[n+]1ccc(/C=C/c2ccccc2O)c2ccccc21,1,-19%,·,19
COc1cc2c(cc1OC)-c1cc(Nc3ccc(N(C)C)cc3)nc(=O)n1CC2,-69*,-8%,?,-69*
NC(c1csc(Nc2ccc(C(=O)NCCCO)cn2)n1)c1ccccc1Cl (stereo not drawn),?,·,·,-77*
C/C(=N\N1C(=O)c2ccccc2NC1c1ccco1)c1ccccc1O (stereo not drawn),-10,22µM*,2%[11.4 µM],·
C(=N\Nc1nc2ccccc2[nH]1)/c1ccccn1,?,-11%,·,·
Oc1ccccc1C=NNC(=S)NN=Cc1ccccc1O,-81*,·,·,-95*
COc1cccc(NC(=O)/C=C/c2ccc([N+](=O)[O-])cc2)c1,-18,-13%,·,-22
O=C(OCC1OC(OC(=O)c2cc(O)c(O)c(OC(=O)c3cc(O)c(O)c(O)c3)c2)[C@@H](OC(=O)c2cc(O)c(O)c(OC(=O)c3cc(O)c(O)c(O)c3)c2)C(OC(=O)c2cc(O)c(O)c(OC(=O)c3cc(O)c(O)c(O)c3)c2)C1OC(=O)c1cc(O)c(O)c(OC(=O)c2cc(O)c(O)c(O)c2)c1)c1cc(O)c(O)c(OC(=O)c2cc(O)c(O)c(O)c2)c1 (stereo partly drawn),·,0.28µM*,·,·
CCOC(=O)C1=C(C)c2ccccc2N(C(=O)OC)C1(C)C(=O)OCC (stereo not drawn),-17,·,-2%,-11
C[C@@H]1CN([C@@H](C)CO)C(=O)CCCn2cc(nn2)CO[C@H]1CN(C)C(=O)Oc1ccccc1,1,·,·,0
COc1cc([N+](=O)[O-])c2ncsc2c1,2,3%,-3%,2
O=c1[nH][nH]cc1C=Nc1ccccc1Cl,14,-6%,23%,·
N#C/C(=C/c1ccc(N2CCCCCC2)o1)c1cccc(F)c1,-15,0%,·,-9
CC1(C(=O)NS(=O)(=O)c2cccc(C#N)c2)CCN1C(=O)Cc1ccc(-c2ccccc2)cc1 (stereo not drawn),0,·,·,1
CC(=O)OC1CC2C(C)(C)C(=O)[C@@H]3OC3[C@@]2(C)C2CC[C@]3(C)C(=CC(=O)OC3c3ccoc3)[C@]12C (stereo partly drawn),·,0%,·,·
Cc1nc(C)c(C(=O)Nc2nc3c(C)cccc3s2)o1,-15,6%,20µM*,-4
COCCNC(=O)CCC(=O)NNc1nc2ccccc2c2nc(-c3ccccc3)nn12,-67*,-1%,·,-17
C/C(=N\NC(=O)c1cc(-c2cccc(OC(C)C)c2)nc2ccccc12)c1cccnc1,0,·,·,0
SMILES,Six1-Eya2 inh,KDM4E inh,L3MBTL1 inh,CtBP-E1A blk
CCC(=O)NC(c1ccc(C)cc1)c1cc([N+](=O)[O-])c2cccnc2c1O (stereo not drawn),-85*,?,22µM*,-87*
CC(C)(C)C(=O)c1sc2nc(-c3cccs3)cc(C(F)(F)F)c2c1N,25,6.3µM*,49%,4
COc1ccc(NC(=O)Nc2ccc3c(c2)C(=O)N([C@H](C)CO)C[C@H](C)[C@@H](CN(C)C(=O)Nc2ccccc2)O3)cc1,?,·,0%,-67*
O=Cc1ccc(-n2cncn2)cc1,4,7.1µM*,·,3
Nc1nonc1-c1nc2ccccc2n1CC(=O)N/N=C/c1ccc(-c2ccccc2C(=O)O)o1,?,4%,-87%,·
C=CCOC(=O)[C@H](O)[C@@H](O)C(=O)OCC=C,·,-4%,·,·

# Screening results: PubChem, National Center for Advancing Translational Sciences (NCATS)
